Hits are enriched below; roughly 5.2% of the tested compounds scored in any of these assays.
TrxR1 substrate: rat thioredoxin reductase 1 substrate activity; Potency, µM (doses to about 114 µM), for inactives: at the top dose activity change, negative = substrate turnover; 390,000 compounds, 0.01% hits; AID 588456; O89049; purified TrxR1 substrate turnover, NADPH consumption readout; further: nearly all actives have a fitted effect of over 50% in size
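Rat TrxR1, dispensed at 90 nM, was prereduced with 400 uM NADPH (final) for 5 min at ~22 deg C, then incubated with compound 15 min before 400 uM selenite. A first-read NADPH fluorescence drop versus no-compound background flagged substrates.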
Sfp inh: inhibitors of Bacillus subtilis Sfp phosphopantetheinyl transferase; Potency, µM, for inactives: largest response in the series, negative = inhibition, hits mostly inhibitors; Q9F4F7; 310,000 compounds, 3.5% hits; Biochemical Sfp PPTase activity, qHTS;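 further: the enzyme is Sfp with the accession as filed and its product quenches rhodamine fluorescence; 0% = enzyme reaction without inhibitor and -100% = no enzyme wells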
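Buffer: 50 mM Hepes-Na pH 7.6, 10 mM MgCl2, 0.01% Nonidet P-40, 0.01% BSA. Enzyme 15 nM, pre-exposed to compound 15 min; substrates then added and fluorescence change tracked over 30 min.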
rTrxR1 inhibitor: inhibitors of rat thioredoxin reductase 1. recombinant rTrxR1, NADPH fluorescence consumption, selenite substrate. Potency, µM (highest dose often 114 µM), without a hit: at the highest dose activity change, negative = inhibition, usual class: inhibitors. 390,000 compounds, 1% hits. AID 588453; further: nearly all actives have a fitted effect of over 65% in size
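Rat TrxR1 (90 nM in the dispensed reagent) was pre-reduced with 400 uM NADPH for 5 min at room temperature, then incubated with compound for 15 min. After 400 uM selenite was added, NADPH fluorescence (Ex 340/Em 450 nm) was followed for 8 min.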
VDR inh: blocks the human vitamin D receptor | VDR-SRC2-3 peptide fluorescence polarization, 2 h | Potency, µM, for the others: max response, negative = inhibition, hits mostly inhibitors | P11473 | 400,000 compounds, 0.93% hits
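Fluorescence polarization assay measuring small-molecule disruption of VDR binding to the coregulator peptide SRC2-3. Compounds were pin-transferred (23 nl) into the reagent mix and incubated 2 h at room temperature before reading.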
PLK1 PBD block: inhibitors of human PLK1 polo-box domain binding. P53350. 360,000 compounds, 2.8% hits. Plk1 PBD binding of FITC phosphopeptide, fluorescence polarization. Potency, µM, for inactives: max response, negative = inhibition, usual class: inhibitors; further: series mostly up to about 57 µM; nearly all actives have a fitted effect of over 65% in size
mIDH1 inhibitor: inhibitors of human mutant IDH1 R132H; IDH1-R132H enzyme, NADPH consumption, diaphorase/resazurin fluorescence; Potency, µM (highest dose often 76.6 µM), for the others: top-dose activity change, negative = inhibition, actives largely listed as inhibitors; 390,000 compounds, 0.093% hits; AID 602179; further: nearly all actives have a fitted effect of over 65% in size
Target sequence (O75874 whole entry R132H, stated change not applied): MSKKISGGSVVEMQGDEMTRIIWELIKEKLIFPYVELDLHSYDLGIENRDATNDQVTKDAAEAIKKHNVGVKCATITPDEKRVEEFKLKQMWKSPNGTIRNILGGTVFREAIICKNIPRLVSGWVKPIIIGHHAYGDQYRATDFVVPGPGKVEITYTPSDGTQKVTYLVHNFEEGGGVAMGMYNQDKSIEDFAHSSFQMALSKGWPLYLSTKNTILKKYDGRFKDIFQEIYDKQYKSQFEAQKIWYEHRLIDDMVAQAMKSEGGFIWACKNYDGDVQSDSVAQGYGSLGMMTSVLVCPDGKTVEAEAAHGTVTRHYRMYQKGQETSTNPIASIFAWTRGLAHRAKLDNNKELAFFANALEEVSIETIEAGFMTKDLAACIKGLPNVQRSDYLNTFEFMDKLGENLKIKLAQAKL
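IDH1-R132H (0.5 ug/mL dispensed) in pH 7.5 Tris buffer was preincubated 30 min with compound, then given a substrate mix of 0.016 mM NADPH and 2 mM alpha-KG for 80 min at room temperature; remaining NADPH was read by diaphorase/resazurin fluorescence.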
* marks the source's active call; other numbers are inactive results; ? = inconclusive; . = no result shown; ! = not confirmed by another sample; [ ] = another dose, or the depositor's remark. The call rests on the fitted dose curve; in most records, active means well fitted curve in the direction sought with a large enough effect; inconclusive means small, poorly fitted or top-dose-only effect, or another doubt; inactive means no such curve, though single readings can be large; an effect the other way counts as inactive or inconclusive. Unless noted, on the % scale 0 is the no-effect control and ±100 the full control effect; potency means the concentration at half of the fitted maximal effect.

SMILES	TrxR1 substrate	Sfp inh	rTrxR1 inhibitor	VDR inh	PLK1 PBD block	mIDH1 inhibitor
CCCC[C@H](CC)CN=C(N)NC(N)=NCCCCCCN=C(N)NC(N)=NC[C@@H](CC)CCCC	.	8.9µM*	.	36%	.	.
CC(=O)N1CCC2(CC1)CCN(c1cccc(-c3ccccc3)c1)CC2	.	-27%	.	?	.	.
CCc1ccc(OC(=O)c2sc3ncn(Cc4cccc(F)c4)c(=O)c3c2C)cc1	-12%[57.1 µM]	.	7%[57.1 µM]	7%	.	17%
O=C(Nc1nc(-c2ccccn2)cs1)c1ccc([N+](=O)[O-])o1	-7%	16µM*	?	-12%	13µM*	7%
CCOC(=O)N1CCN(C(=O)CN2C(=O)/C(=C\c3cccc(OC)c3)SC2=S)CC1	10%	.	13%	-1%	.	.
Nc1c(C(=O)c2ccccc2)sc2snc(SCC(=O)c3ccccc3)c12	-8%	40µM*	-16%[57.1 µM]	-9%	?	0%
CCn1c(SC)nc2c(c1=O)SC(C)C2 (stereo not drawn)	17%	11%	7%	-4%	1%	2%
Oc1ccccc1C(=S)N1CCN(c2cccc(Cl)c2)CC1	2%[11.4 µM]	16µM*	15%[11.4 µM]	89µM*	12µM*	1%
O=C(COc1ccc(Br)cc1Cl)NC(=S)N1CCc2ccccc21	-4%	0%	-25%	4%	-13%	-4%
Cn1c(=Nc2ccc(N3CCOCC3)cc2)ccc2ccccc21	-2%	7%	-4%	6%	-4%	5%
CCOC(=O)N1CCN(C(=O)c2ccc([N+](=O)[O-])cc2Cl)CC1	7%[2.29 µM]	10%	13%[57.1 µM]	?	24µM*	6%
COc1ccc(CNC(=O)CN(c2ccccc2)S(=O)(=O)N(C)C)cc1	-2%	-4%	12%	89µM*!	-9%	4%
CCC1Oc2ccccc2N(CC(=O)NCc2ccc(C)cc2)C1=O (stereo not drawn)	0%[57.1 µM]	.	13%[57.1 µM]	13%	.	-1%
COc1cc(/C=C2/C(=N)N3C(=NC2=O)SN=C3S(=O)(=O)C(C)C)ccc1OS(=O)(=O)c1ccccc1	.	56µM*	.	.	.	.
NC(=O)c1ccsc1NC(=O)COc1ccccc1	6%	1%	-20%	-17%	15µM*	6%
O=C1/C(=C\c2cccs2)CCC/C1=C/c1cccs1	.	-9%	.	40µM*	.	.
CCCCC1CCC(C(=O)N2CC(=O)Nc3ccc(Cl)cc3C2c2ccc(F)cc2)CC1 (stereo not drawn)	9%	.	37%	3%	.	-9%
O=C(O)c1ccc2c(c1)[C@@H]1C=CC[C@@H]1[C@H](c1ccccn1)N2	-5%	.	4µM*	?	?	5%
Cc1nn(C)c(C(=O)NC(=S)Nc2ccc([N+](=O)[O-])cc2)c1Cl	-4%	32µM*	-13%	12%	-21%	0%
CC(=NNC(=S)N1CCCC1)c1ccccn1	.	.	.	.	24µM*	12%
N#CCCCS(=O)(=O)c1nnnn1C1CCCCC1	.	6%	.	8%	.	.
CC1CC(C)(C)CC2(C1)NC(=O)N(CC(=O)Nc1ccc(N3CCCCC3)cc1)C2=O (stereo not drawn)	-18%	2%	-11%	-2%	-10%	1%
c1cnc2nc(-c3ccc4c(c3)OCO4)cn2c1	3%[57.1 µM]	11%	23%[57.1 µM]	1%	-13%	-3%
Cc1ccc(N/C=C(\[N+](=O)[O-])S(=O)(=O)c2ccccc2)cc1	6%[57.1 µM]	24%	11%[57.1 µM]	-9%	-21%	-3%
C=C1C(=O)OC2C1CCC(C)=C1C(=O)C3OC3(C)C12 (stereo not drawn)	7%	.	8.9µM*	?	19µM*	-1%
SMILES	TrxR1 substrate	Sfp inh	rTrxR1 inhibitor	VDR inh	PLK1 PBD block	mIDH1 inhibitor
CCCCCCCCCCCCCCCC(=O)O	.	22%	.	13%	.	.
COc1cc(O)c(C(=O)/C=C/c2ccccc2)c(OC)c1	-2%	-23%	-14%	14µM*	-9%	-9%
CN(c1ccccc1)S(=O)(=O)c1cccc(NC(=O)COC(=O)C2CCCCC2)c1	3%	20%	15%	8%	-5%	5%
O=C(NC1CCCCCCC1)c1cc(-c2ccccn2)nc2ccccc12	3%[57.1 µM]	18%	15%[57.1 µM]	-3%	27µM*	3%
COc1ccc(C)cc1NC(=O)N1CCN(S(=O)(=O)c2ccc3c(ccn3C)c2)CC1	-5%[57.1 µM]	.	-8%[57.1 µM]	6%	.	-12%
COc1ccccc1N(C(=O)CCl)c1cn(C(C)=O)c2ccccc12	-9%	6%	4µM*	6%	-10%	-5%
O=C(NC(=S)Nc1cccnc1Cl)c1ccc(Cl)cc1	5%	?	?	-4%	-18%	7%
CCCCC(=O)NNC(=S)NC(=O)c1ccc(C)cc1	4%	?	-16%	-8%	-16%	3%
Cc1cccnc1NC(=S)Nc1ccc(F)cc1F	1%[57.1 µM]	18µM*	-45%	?	?	4%
C/C(CC1CC(COCC(C)C)OC1=O)=N\Nc1nc(-c2ccccc2)cs1 (stereo not drawn)	4%	?	-10%	?	21µM*	-9%
O=C1C(c2ccccc2)=[N+]([O-])c2ccccc21	-11%[57.1 µM]	.	18%[57.1 µM]	4µM*	0.17µM*	15%
O=[N+]([O-])c1ccc(N2N=C(c3ccco3)CC2c2ccccc2)cc1 (stereo not drawn)	-15%	50µM*	?	-21%	-14%	-2%
Cc1ccc(NC(=O)CN2C(=O)S/C(=C\c3cc(C)n(-c4ccc(C(=O)O)cc4)c3C)C2=O)cc1	-4%	8%	-3%	-8%	27µM*	0%
COc1ccc(-c2c(-c3ccc(OC)nc3)c3ccccc3n2C)cc1	46%	.	32%	-5%	-3%	5%
CC1(C)CC(=O)c2cc3c(nc2C1)CC(C)(C)CC3=O	-8%	15%	-16%	-12%	-10%	-9%
C=CCOc1ccc(C=NNc2ccc(S(=O)(=O)Nc3ccccc3C(=O)O)cc2[N+](=O)[O-])cc1OC	-8%	.	-11%	?	?	-7%
O=c1cc(O)nc(-c2ccc(Cl)cc2)s1	-6%	18µM*	-9%	?	?	4%
CC(Sc1nnc(-c2ccccc2)c(-c2ccccc2)n1)C(=O)NCC1CCCO1 (stereo not drawn)	-7%[2.29 µM]	.	-7%[2.29 µM]	4%	-24%	0%
COc1cccc2cc3c(=O)n(-c4ccccc4)nc-3oc12	2%	1%	17%	-25%	30µM*	12%
Cc1[nH][nH]c(=O)c1C(c1ccc(-c2cccc(Cl)c2)o1)c1c(C)[nH][nH]c1=O	-13%	45µM*	?	?	12µM*	-1%
CC(=O)C(Cl)C(=O)Nc1ccccc1 (stereo not drawn)	10%[57.1 µM]	?	-8%	14µM*	2.7µM*	-9%
COc1ccc(C2(CNC(=O)c3cc(OC)c(OC)c(OC)c3)CCCC2)cc1OC	1%	.	13%	4%	2%	18%

Screens: PubChem BioAssay, National Center for Advancing Translational Sciences (NCATS)
